According to PubChem BioAssay AID2284333 (EPA ToxCast):
Results filed as inconclusive are left out. Activity calls are given as the source filed them. The calls were made as follows: active = hit-call score of the fitted dose curve at least 0.9, where 1 is the maximum; inconclusive = response in the unintended direction; inactive = score below 0.9.

These compounds were tested against rainbow trout Glucocorticoid Receptor (GR), nr3c1 (gene 100136786) (UniProt P49843) (assay: ATG_rtGR_EcoTox2: Attagene TRANS-FACTORIAL EcoTox-2 HepG2 Assay for rainbow trout Glucocorticoid Receptor (GR)).
Sequence of rainbow trout Glucocorticoid Receptor (GR), nr3c1 (gene 100136786) (P49843 whole entry, looked up): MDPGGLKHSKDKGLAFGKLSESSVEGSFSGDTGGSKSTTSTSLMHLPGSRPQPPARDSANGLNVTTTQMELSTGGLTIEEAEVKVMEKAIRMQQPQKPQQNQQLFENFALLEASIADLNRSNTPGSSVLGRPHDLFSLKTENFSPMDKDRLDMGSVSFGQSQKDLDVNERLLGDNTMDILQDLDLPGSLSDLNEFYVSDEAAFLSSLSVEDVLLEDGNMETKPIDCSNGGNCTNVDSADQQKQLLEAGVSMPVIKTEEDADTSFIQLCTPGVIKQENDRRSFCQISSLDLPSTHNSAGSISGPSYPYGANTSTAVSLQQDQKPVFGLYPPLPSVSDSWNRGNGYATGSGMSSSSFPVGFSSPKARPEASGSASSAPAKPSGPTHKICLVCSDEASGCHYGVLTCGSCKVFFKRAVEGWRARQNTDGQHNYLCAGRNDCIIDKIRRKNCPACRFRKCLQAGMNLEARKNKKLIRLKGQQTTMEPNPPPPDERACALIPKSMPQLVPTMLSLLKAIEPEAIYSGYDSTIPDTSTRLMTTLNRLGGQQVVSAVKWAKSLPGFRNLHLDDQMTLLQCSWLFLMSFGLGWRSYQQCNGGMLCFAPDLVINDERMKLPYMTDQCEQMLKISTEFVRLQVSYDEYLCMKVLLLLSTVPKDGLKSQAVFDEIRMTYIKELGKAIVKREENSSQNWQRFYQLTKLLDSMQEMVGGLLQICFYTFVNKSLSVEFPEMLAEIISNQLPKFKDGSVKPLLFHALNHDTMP
Procedure: ATG_EcoTox2 is a cell-based, multiplexed assay created by modifying the existing Attagene TRANS-FACTORIAL system to include a panel of nuclear receptors from some or all the following species: human (Homo sapiens), african clawed frog (Xenopus laevis), rainbow trout (Oncorhynchus mykiss), japanese medaka (Oryzias latipes), and zebrafish (Danio rerio). The ECOTOX2-FACTORIAL format uses HepG2, a human liver cell line, with measurements taken at 24 hours after chemical dosing in a 24-well plate. ATG_rtGR_EcoTox2 is one of 29 assay components calculated in the ATG_EcoTox2 assay. It is designed to make measurements of mRNA induction, a form of inducible reporter, as detected with fluorescence intensity signals by Reverse transcription polymerase chain reaction (RT-PCR) and Capillary electrophoresis technology.The assay endpoint ATG_rtGR_EcoTox2 was analyzed in the positive analysis fitting direction relative to DMSO as the negative control and baseline of activity. Using a type of inducible reporter, measures of mRNA for gain-of-signal activity can be used to understand the reporter gene at the transcription factor-level as they relate to the gene for glucocorticoid receptor. Furthermore, this assay endpoint can be referred to as a primary readout, because this assay has produced multiple assay endpoints where this one serves a reporter gene function. To generalize the intended target to other relatable targets, this assay endpoint is annotated to the nuclear receptor intended target family, where the subfamily is steroidal.
Human liver HepG2 cells are transiently transfected with multiple reporter transcription units (MRTUs) in 6-well plates using FuGene 6 reagent (Roche; 3 ml FuGene/1 mg DNA). The MRTU constructs are regulated by a cis-regulating element (promoter). Each RTU expresses a GAL4-UAS that regulates the transcription of a nearby target reporter gene sequence. A major difference between the CIS and TRANS system is that in CIS activities of endogenous TFs are measured, whereas the TRANS assay evaluates changes in activities of exogenous, chimeric NR-Gal4 proteins. […] At the end of 24 hour incubation, total RNA was isolated using TriZol reagent (Invitrogen). The isolated RNA is then reverse-transcribed using oligo(dT) primer and Mo-MLV reverse transcriptase (Invitrogen) with DNAse I (Ambion) treatment for 30 min. The one-tenth of the produced cDNA was amplified by PCR using Taq DNA polymerase (Invitrogen) and two reporter sequence-specific primers. The PCR products were fluorescently labeled by primer extension with 6-arboxyfluorescein (6-FAM) 5'-labeled reporter sequence-specific primer (2 min at 95 C, 20 s at 68 C and 10 min at 72 C) and these products were digested with 5U of HpaI (New England Biolabs) for 2h at 37 C. The fragments were purified using Qiaquick PCR columns (Qiagen), analyzed on an ABI 3130xL genetic analyzer (Applied Biosystems) with peak positions identified by using a set of X-rhodamine (ROX)-labeled MapMarker1000 molecular weight standards (BioVentures). The raw capillary electrophoresis data was processed using Attagraph software (Attagene).
For `C[C@@H]1C[C@H]2[C@@H]3CCC4=CC(=O)C=C[C@]4(C)[C@@]3(F)[C@@H](O)C[C@]2(C)[C@@]1(O)C(=O)COP(=O)(O)O`, the AC50 was 20.6 nM (active). In the case of `Cc1ccc(C)c(OCCCC(C)(C)C(=O)O)c1`, the outcome is reported as “inactive”. In the case of `CC(C)OC(=O)C(C)(C)Oc1ccc(C(=O)c2ccc(Cl)cc2)cc1`, the outcome is reported as “inactive”. `CC(c1cc2ccccc2s1)N(O)C(N)=O` (stereo unspecified) was tested, and the outcome was “inactive”. With `C=C(c1ccc(C(=O)O)cc1)c1cc2c(cc1C)C(C)(C)CCC2(C)C` the outcome was “inactive”. For `CC(C)(Oc1ccc(Cl)cc1)C(=O)O`, the outcome was “inactive”.
